Screening results as filed in PubChem BioAssay.
Many of the other results were omitted from the sample, so hits are more common in it than they were.
Ba CapD inh: Bacillus anthracis CapD inhibitors, primary screen, biochemical, fluorescence intensity; purified CapD enzyme, fluorescence intensity read-out; stronger effect = lower value; z-score (concentration not given with the values); 0.23% of 140,000 active; in the data active = z-score mostly below about -2.9, no sharp cut-off; inactive = mostly above about -1.9
A number is an active result; . = inactive.

SMILES | Ba CapD inh
CCOC(=O)c1cc2c(N)c(C(=O)c3ccccc3)oc2nc1C | .
Cc1ccc(C(=O)/C=C/N(C)C)cn1 | .
O=C1/C(=C\O)CCc2occc21 | -8.1
O=C(NC1CCS(=O)(=O)C1)c1ccco1 (centres undefined) | .
O=C(CCn1c(=O)c2cccn2c2cccnc21)NCCCc1ccccc1 | .
CC(C)(C)OCC(NC(=O)C1CCN(c2ccc(C(F)(F)F)cn2)CC1)C(=O)OC(C)(C)C (centres undefined) | .
CCc1ccc(N(C)S(=O)(=O)c2ccc3[nH]cc(C(=O)N4CCCCCC4)c(=O)c3c2)cc1 | .
COc1ccc(N(C(=O)c2ccncc2)S(=O)(=O)c2cccs2)cc1 | -8.5
O=C(O)CN1C(=O)Nc2ccc(Br)cc2C1c1ccccc1 (centres undefined) | .
CC1=NN(c2cccc(S(N)(=O)=O)c2)C(=O)C1 | .
CCOC(=O)NC1CCN(CC)CC1 | .
